# High-throughput results deposited in PubChem BioAssay by several laboratories.
# Only some compounds are listed: those with a hit (about 1.3% of all), similar ones and a draw of the others.
# NPR2 activator = GC-B (human) receptor activation | HEK293-GC-B cells, CNP EC30, cGMP TR-FRET; 0% at EC30 CNP, 100% saturating CNP | activation, % at 10 µM | P20594 | actives 0.11% (n = 370,000) | AID 1920062;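 active means activation at 10 µM reaching about 35% in either raw or pattern-adjusted values, limit read from the data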
# NPR1 activator = GC-A (human) enzyme activation; HEK293 GC-A cells, cGMP TR-FRET, EC30 ANP; 0% at EC30 ANP, 100% saturating ANP; P16066; AID 1671463; activation, % at 10 µM; actives 0.14% (n = 370,000); in the data active means activation above about 40%
# HIF activator = HIF pathway transcriptional activation | activation, % at 7.5 µM (by protocol) | U2OS HRE-luciferase reporter, luminescence; normalized: DMSO 0%, desferrioxamine 100% | AID 1910 | actives 0.32% (n = 300,000);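 active means mean activation of at least 10% of the iron chelator positive control signal, with at least half of replicates also reaching 10%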
# KLK7 zymogen act = proKLK7 (human) activation, primary screen | AID 652039 | purified proKLK7, EDANS-DABCYL substrate fluorescence; 100% is mature enzyme control, 0% vehicle | P49862 | actives 0.9% (n = 370,000) | activation, % at 7 µM;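 active means activation above the mean of all tested compounds plus 3 SD, computed per campaign excluding outliers beyond control limits, cut at about 13% in these data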
# proKLK7 act conf = proKLK7 activation, confirmation. shares compounds with KLK7 zymogen act. purified proKLK7, EDANS-DABCYL substrate fluorescence; scaled: vehicle 0, mature enzyme 100. activation, % at 7 µM. actives 68% (n = 3,200). AID 686949;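 active means activation, as change over the incubation, above the mean of all tested compounds plus 3 SD, cut at about 13% in these data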
# EDANS interfere = fluorescence interference counter-screen for KLK7 activators; shares compounds with KLK7 zymogen act; EDANS-DABCYL substrate fluorescence interference, no enzyme, 4 h; solvent 0%, active enzyme control 100%; activation, % at 7 µM; actives 80% (n = 3,200);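 active means activation above the all-compound mean plus 3 SD, ignoring values outside control-based bounds, cut at about 4.8% in these data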;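 further: value is the 4 h activation minus the activation read at time zero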
# EDANS interf = counter-screen for kallikrein-7 activators: EDANS-DABCYL interference, dose response. shares compounds with KLK7 zymogen act. EDANS-DABCYL peptide fluorescence interference, no enzyme. EC50, µM. actives 20% (n = 250). AID 720493;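 active means compounds that raise the fluorescence signal in this interference counterscreen, with EC50 at or below 10 µM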;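 further: intact quenched peptide substrate alone read at 355 nm excitation and 520 nm emission; signal is fluorescence gain from T0 to T4 after four hours at room temperature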
# The depositor's hits bear a star; i = inactive; . = not tested or not shown.
SMILES,NPR2 activator,NPR1 activator,HIF activator,KLK7 zymogen act,proKLK7 act conf,EDANS interfere,others
COc1ccc(C(=O)CSc2nnc(-c3ccco3)n2C)cc1,2,-1,0,0,.,.,
COc1cc(Cn2c3ccc(NC(=O)CC(C)C(F)(F)F)cc3c(=O)n2C)ccc1F (stereo not given),3,4,.,17*,-7,-7,
S=C(Nc1ccccc1Br)OCCN1CCCC12CCC(c1ccccc1)CC2 (stereo not given),-5,-4,.,.,.,.,
CCOC(=O)[C@@]12CN(C(=O)OC(C)(C)C)CC=C1N(Cc1ccc(OC)cc1)C(=O)[C@H]2CC(=O)N1CCOCC1,-3,1,.,0,.,.,
CN(C)c1oc(/C=C/c2ccccc2)nc1C#N,-4,-2,2,58*,69*,62*,
COc1ccc(NC(=O)c2cc(-c3ccco3)on2)cc1OC,3,3,0,55*,20*,4.8*,EDANS interf=i
CN1C=CC(=CC=C2C=CC(=O)C=C2)C=C1,-1,-2,-1,50*,12,14*,
N#CCc1nn2c(-c3ccccc3)ccnc2c1C#N,1,-4,-16,15*,8,4.7*,
CCn1cc(CN2CCC(C(=O)Nc3cccc(-c4cscn4)c3)CC2)cn1,-6,2,0,0,.,.,
CCOc1cc(C(=O)Nc2ccc(S(=O)(=O)N3CCCCC3)cc2)ccc1OCC(=O)N1CCOCC1,4,-1,-1,20*,14*,15*,
O=C(NCCCN1CCCC1=O)c1cc2nc(-c3ccco3)cc(C(F)(F)F)n2n1,-3,3,1,14*,13*,2,EDANS interf=>69
Cc1ccc(-c2cc(C(=O)NN=Cc3cc(Br)ccc3O)[nH]n2)cc1C,6,1,.,-8,.,.,
Fc1ccc(/C=N/Nc2nccnc2Cl)cc1,4,3,5,0,.,.,
COc1ccc(NC(=O)COc2ccc(/C=C/c3cc[n+](C)cc3)cc2OC)cc1,3,7,0,31*,64*,68*,
CNc1ccccc1C(=O)OCC(=O)N(CCOC)c1c(N)n(CC(C)C)c(=O)[nH]c1=O,3,2,0,20*,18*,16*,
O=C(NCC(c1ccccc1)c1ccccc1)[C@H](Cc1c[nH]c2ccccc12)NC1(C(=O)NC2CCCCC2)CCCCCC1,-6,-8,.,.,.,.,
O=C(OCc1cn(Cc2cccc(F)c2F)nn1)N1CCCC1,5,3,.,0,.,.,
COc1ccc(-c2cc(C(F)(F)F)c(C#N)c(=O)[nH]2)cc1,4,-3,0,17*,40*,43*,
COc1ccc(/C=C/C(=O)Nc2ccncc2)cc1OC,0,-3,0,17*,13*,13*,
CCCCOc1ccc(/C=C/C(=O)Nc2ccc(C(N)=O)cc2)cc1,2,-6,0,0,.,.,
CCOC(=O)c1c(-c2ccc(OC)cc2)oc2ccc(OCC(N)=O)cc12,-8,-2,0,-69,.,.,
CCOCCC(=O)Nc1ccc2c(c1)c(=O)n(C)n2-c1ccccc1F,3,5,.,21*,21*,22*,
CCOC(=O)c1cc(=O)n2c(nc3ccccc32)[nH]1,1,2,1,23*,77*,79*,
CCOC(=O)Cc1c(C)nc(N)[nH]c1=O,-2,0,0,0,.,.,
COC(=O)[C@]12C[C@H](CC(=O)NCc3cccc(C(F)(F)F)c3)C(=O)N(CCC3=CCCCC3)C1=C[C@H](C(C)C)O[C@@H]2C1CC1,2,-3,.,0,.,.,
SMILES,NPR2 activator,NPR1 activator,HIF activator,KLK7 zymogen act,proKLK7 act conf,EDANS interfere,others
CCOCCC(=O)Nc1ccc2c(c1)c(=O)n(C)n2Cc1cccc(C(F)(F)F)c1,1,2,.,16*,6,9.7*,
N#Cc1c(N)n(-c2cccc(C(=O)O)c2)c2nc3ccccc3nc12,-2,-2,0,62*,68*,65*,
CCN(CC)c1ccc(C(=C2C=CC(=[N+](CC)CC)C=C2)c2ccc(N(CC)CC)cc2)cc1,-66,-251,.,1,.,.,
COc1ccc(-c2cn3cc(C(=O)NN)ccc3n2)cc1,-9,-10,3,40*,8,10.0*,
N#Cc1c(N)n(CCNC(=O)c2ccccc2)c2nc3ccccc3nc12,-3,-4,-1,42*,68*,59*,
CCN(Cc1ccccc1)C(=O)CCCN1C(=O)COc2ccc(C)cc21,-9,-8,.,0,.,.,
N#Cc1c(N)n(CCNC(=O)c2cccs2)c2nc3ccccc3nc12,-1,0,0,53*,71*,82*,
CCCC[C@@H]1C(=O)N2N=Cc3cc(C)c(C)cc3[C@H]2N2N=Cc3cc(C)c(C)cc3[C@@H]12,8,-4,.,0,.,.,
CCOC(=O)Cn1cc(CN2C(C(=O)OC)CN(Cc3ccc(OC)cc3)CCS2(=O)=O)nn1 (stereo not given),-5,0,.,0,.,.,
COC(=O)[C@]12C[C@H](CC(=O)N3CCC(c4ccccc4)CC3)C(=O)N(CCc3ccc(OC)c(OC)c3)C1=C[C@H](C1CCCC1)O[C@@H]2C,7,-3,.,1,.,.,
CC(C)(C)c1ccc(S(=O)(=O)N2CCCC(C(=O)NCCN3CCC(Cc4ccccc4)CC3)C2)cc1 (stereo not given),-9,-11,.,0,.,.,
CCOC(=O)CNc1c(-c2ccc(O)cc2)nc2ccccn12,0,3,1,20*,27*,62*,
COc1ccccc1NC(=O)COc1ccc2c(c1)OCO2,1,2,3,-1,.,.,
N#Cc1c(C(F)(F)F)cc(-c2cccc(Cl)c2)[nH]c1=O,-4,-1,0,20*,51*,48*,
N#Cc1c(C(F)(F)F)cc(-c2ccc(F)cc2)[nH]c1=O,3,-3,0,8,.,.,
CCOc1ccc(/C=C/C(=O)Nc2ccc(C(N)=O)cc2)cc1OC,-3,-5,0,42*,85*,94*,
CCOC(=O)c1c(-c2ccccc2)oc2ccc(OCC(=O)O)cc12,6,3,0,25*,25*,25*,
CC(NCc1ccco1)C(=O)N1CCCN(C)CC1 (stereo not given),-5,1,.,0,.,.,
O=C(O)c1ccc(S(=O)(=O)N2CCN(c3ccccn3)CC2)cc1,-1,0,0,0,.,.,
C[C@H](O)C(=O)C1=Nc2c(nc(N)[nH]c2=O)NC1,-1,2,.,16*,28*,33*,
Cn1c(=O)c2cc(NC(=O)CCc3ccccc3)ccc2n1Cc1cccc(C(F)(F)F)c1,6,1,.,-9,.,.,
CCN(CC)CCCNc1oc(/C=C/c2ccccc2)nc1C#N,1,6,0,104*,28*,18*,EDANS interf=>69
